19 molecules from ChEMBL document CHEMBL2218924, “A broad activity screen in support of a chemogenomic map for kinase signalling research and drug discovery” (Biochem J, 2013) can be followed below.

For experiment [1], the target named is Protein kinase C alpha type (Homo sapiens) (UniProt P17252). The note with it: at 1 µM.
For experiment [2] the target is unchanged. Conditions: at 10 µM.
The target in experiment [3] is Protein kinase C beta type (Homo sapiens) (UniProt P05771). The note with it: at 1 µM.
Sequence of Protein kinase C beta type (Homo sapiens) (P05771 2-671 limits assumed): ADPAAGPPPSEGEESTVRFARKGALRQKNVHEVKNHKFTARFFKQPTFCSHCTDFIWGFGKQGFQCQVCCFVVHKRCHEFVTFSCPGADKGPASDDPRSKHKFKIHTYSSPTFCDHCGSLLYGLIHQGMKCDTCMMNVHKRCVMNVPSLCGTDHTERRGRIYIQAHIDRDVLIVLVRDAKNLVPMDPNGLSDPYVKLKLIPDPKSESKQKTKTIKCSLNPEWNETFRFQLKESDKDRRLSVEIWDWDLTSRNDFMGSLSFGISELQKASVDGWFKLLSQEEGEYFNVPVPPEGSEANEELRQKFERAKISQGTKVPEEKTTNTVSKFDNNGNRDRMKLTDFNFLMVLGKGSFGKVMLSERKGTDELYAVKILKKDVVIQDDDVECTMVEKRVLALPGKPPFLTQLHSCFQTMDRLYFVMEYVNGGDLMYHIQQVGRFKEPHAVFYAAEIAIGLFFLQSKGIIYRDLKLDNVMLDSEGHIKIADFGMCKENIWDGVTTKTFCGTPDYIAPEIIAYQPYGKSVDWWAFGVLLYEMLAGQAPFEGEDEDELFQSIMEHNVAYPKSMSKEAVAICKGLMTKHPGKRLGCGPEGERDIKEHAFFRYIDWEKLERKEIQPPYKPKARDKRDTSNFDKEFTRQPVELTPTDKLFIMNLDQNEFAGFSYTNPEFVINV
Experiment [4] has the same target. The note with it: at 10 µM.
Experiment [5] has the same target. The note with it: at 1 µM. This is another data set of the same source.
For experiment [6] the target is unchanged. The note with it: at 10 µM. This is another data set of the same source.
The target in experiment [7] is Protein kinase C gamma type (Homo sapiens) (UniProt P05129). Conditions: at 1 µM.
The target is the same in experiment [8]. Conditions: at 10 µM.
Experiment [9] deals with Protein kinase C delta type (Homo sapiens) (UniProt Q05655). The note with it: at 1 µM.
Sequence of Protein kinase C delta type (Homo sapiens) (Q05655 whole entry, looked up): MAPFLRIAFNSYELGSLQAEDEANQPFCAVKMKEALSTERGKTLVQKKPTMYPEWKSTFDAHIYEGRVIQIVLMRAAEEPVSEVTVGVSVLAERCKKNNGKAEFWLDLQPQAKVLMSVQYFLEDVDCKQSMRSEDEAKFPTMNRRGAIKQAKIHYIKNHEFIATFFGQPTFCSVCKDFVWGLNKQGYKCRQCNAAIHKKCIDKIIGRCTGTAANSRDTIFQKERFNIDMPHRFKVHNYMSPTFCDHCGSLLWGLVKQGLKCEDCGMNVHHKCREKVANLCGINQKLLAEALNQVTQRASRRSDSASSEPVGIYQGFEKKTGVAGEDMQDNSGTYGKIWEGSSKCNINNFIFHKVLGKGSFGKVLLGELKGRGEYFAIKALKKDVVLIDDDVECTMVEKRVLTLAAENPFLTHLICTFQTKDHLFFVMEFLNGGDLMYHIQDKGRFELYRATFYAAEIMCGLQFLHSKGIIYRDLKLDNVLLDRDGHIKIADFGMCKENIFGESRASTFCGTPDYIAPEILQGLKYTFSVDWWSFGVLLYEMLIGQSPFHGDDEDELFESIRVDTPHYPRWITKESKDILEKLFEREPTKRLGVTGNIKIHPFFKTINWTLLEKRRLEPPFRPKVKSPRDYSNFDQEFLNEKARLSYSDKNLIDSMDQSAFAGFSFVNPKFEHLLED
Experiment [10] shares this target. The note with it: at 10 µM.
For experiment [11], the target named is T1, Protein kinase C epsilon type (Homo sapiens) (UniProt Q02156).
T1 sequence (whole entry): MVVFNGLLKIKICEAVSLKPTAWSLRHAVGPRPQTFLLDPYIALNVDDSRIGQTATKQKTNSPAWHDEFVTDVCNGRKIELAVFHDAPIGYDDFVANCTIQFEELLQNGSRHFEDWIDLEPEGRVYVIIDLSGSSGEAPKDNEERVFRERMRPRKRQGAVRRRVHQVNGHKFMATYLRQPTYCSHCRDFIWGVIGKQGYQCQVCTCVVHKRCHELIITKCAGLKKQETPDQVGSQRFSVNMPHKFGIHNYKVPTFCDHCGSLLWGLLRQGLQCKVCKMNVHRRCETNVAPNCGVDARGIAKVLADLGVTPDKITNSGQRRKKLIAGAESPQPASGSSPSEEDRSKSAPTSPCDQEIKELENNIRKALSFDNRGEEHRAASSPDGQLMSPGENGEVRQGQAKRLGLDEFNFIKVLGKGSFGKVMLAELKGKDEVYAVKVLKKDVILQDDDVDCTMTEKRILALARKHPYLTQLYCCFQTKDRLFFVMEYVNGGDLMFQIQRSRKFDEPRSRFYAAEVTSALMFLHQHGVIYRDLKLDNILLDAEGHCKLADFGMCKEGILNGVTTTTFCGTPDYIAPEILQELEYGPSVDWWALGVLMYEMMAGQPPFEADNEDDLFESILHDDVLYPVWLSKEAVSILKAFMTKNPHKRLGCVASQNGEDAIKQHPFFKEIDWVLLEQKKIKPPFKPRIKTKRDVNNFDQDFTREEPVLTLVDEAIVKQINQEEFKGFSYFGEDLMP
The note with it: at 1 µM.

Experiment [12] deals with T1, Protein kinase C epsilon type (Homo sapiens). Conditions: at 10 µM.

On to `COc1cccc(-c2cc(=O)c3ccccc3o2)c1N`, for which the residual activity is 113% in [1]; 104% in experiment [2]; 106% in experiment [3]; 105% in experiment [4]; 121% in experiment [5]; 108% in [6]. Also, the residual activity in experiment [7] was determined as 107%; in experiment [8], 119%; in [9] it was 113%; in experiment [10], 113%; in experiment [11], 106%; in [12], 100%.
On to `O=C1NC(=O)/C(=C/c2ccc3c(c2)OC(F)(F)O3)S1`, for which the residual activity in [1] is 106%; in [2], 102%; in experiment [3] it was 134%; in experiment [4], 126%; in experiment [5] it was 98%; in [6], 102%. Besides, the residual activity amounted to 103% in [7]; 101% in experiment [8]; 107% in experiment [9]; 103% in experiment [10]; 106% in [11]; 99% in [12].
In the case of `O=Nc1c(-c2c(O)[nH]c3ccccc23)[nH]c2ccccc12`, the residual activity stood at 93% in [1]; 86% in experiment [2]; 93% in [3]; 94% in experiment [4]; 95% in experiment [5]; 102% in experiment [6]. The residual activity in experiment [7] was 92%; in experiment [8], 73%; in experiment [9], 85%; in [10] it was 80%; in experiment [11], 106%; in experiment [12], 91%.
Turning to `CC(=O)c1ccc(N2CCOCC2)cc1O`, the residual activity was 101% in experiment [1]; 102% in experiment [2]; 107% in experiment [3]; 101% in experiment [4]; 100% in experiment [5]; 93% in experiment [6]. Further, the residual activity is 109% in experiment [7]; 108% in experiment [8]; 101% in experiment [9]; 103% in experiment [10]; 91% in experiment [11]; 82% in experiment [12].
On to `c1ccc2c(-c3ccncc3)c[nH]c2c1`, for which the residual activity in experiment [1] was determined as 98%; in experiment [2] it was 80%; in [3] it was 105%; in [4] it was 64%; in experiment [5] it was 98%; in experiment [6] it was 65%. For the same molecule, the residual activity in [7] is 106%; in experiment [8], 86%; in experiment [9], 63%; in [10] it was 23%; in experiment [11], 73%; in experiment [12] it was 55%.
As for `O=[N+]([O-])c1ccc(-c2nc(-c3ccc(F)cc3)c(-c3ccncc3)[nH]2)cc1`, the residual activity was 110% in experiment [1]; 99% in experiment [2]; 107% in experiment [3]; 97% in [4]; 107% in experiment [5]; 96% in [6]. In addition, the residual activity in experiment [8] turned out to be 114%; in experiment [9] it was 104%; in experiment [10], 103%; in experiment [11], 106%; in [12], 99%.
`Cn1cc(/C=C2\C(=O)Nc3ccc(S(N)(=O)=O)cc32)c2ccccc21`: the residual activity in experiment [1] was 108%; in [2], 104%; in experiment [3], 111%; in experiment [4] it was 109%; in experiment [5] it was 103%; in [6], 108%. Also, the residual activity in [8] was found to be 79%; in experiment [9], 101%; in experiment [10], 99%; in experiment [11], 90%; in experiment [12], 100%.
Take `Oc1ccc(Nc2nc(-c3ccc(Cl)cc3)cs2)cc1`: the residual activity came to 110% in experiment [1]; 101% in experiment [2]; 112% in [4]; 121% in experiment [5]; 101% in experiment [6]; 102% in experiment [7]. In addition, the residual activity in experiment [8] was 105%; in [9], 105%; in experiment [10] it was 110%; in experiment [11], 115%; in [12] it was 112%.
On to `Cc1nc(-c2ccccc2)c(-c2ccncc2)o1`, for which the residual activity in [1] was determined as 113%; in [2], 101%; in experiment [3], 109%; in experiment [4], 95%; in [5] it was 106%; in experiment [6], 101%. In addition, the residual activity was found to be 108% in [7]; 101% in experiment [9]; 90% in [10]; 108% in [11]; 108% in experiment [12].
On to `CC#CC(=O)Nc1cc2c(Nc3ccc(F)c(Cl)c3)ncnc2cn1`, for which the residual activity in [1] amounted to 103%; in experiment [2], 96%; in experiment [3], 113%; in experiment [4], 103%; in experiment [5] it was 101%; in experiment [6] it was 101%. For the same molecule, the residual activity in experiment [7] was 109%; in [8] it was 105%; in [9], 94%; in experiment [10] it was 102%; in experiment [11], 90%; in experiment [12], 94%.
In the case of `O=C1Nc2cc(Br)ccc2/C1=C1/Nc2ccccc2/C1=N\O`, the residual activity in [1] was 98%; in experiment [2] it was 104%; in experiment [3], 100%; in experiment [4], 101%; in experiment [5], 102%; in experiment [6] it was 95%. The residual activity in experiment [7] worked out at 101%; in experiment [8], 107%; in experiment [9] it was 112%; in experiment [10] it was 118%; in experiment [11], 107%; in experiment [12], 91%.
As to `N#CC(C#N)=C(N)/C(C#N)=C/c1ccc(O)cc1`, the residual activity in [3] was 120%; in experiment [4] it was 122%; in experiment [5] it was 96%; in experiment [6], 90%; in [8] it was 79%; in experiment [11], 95%. Moreover, the residual activity in experiment [12] worked out at 89%.
`O=c1c2ccccc2[nH]c(=S)n1CCN1CCC(=C(c2ccc(F)cc2)c2ccc(F)cc2)CC1`: the residual activity in experiment [1] was 108%; in experiment [2], 105%; in experiment [3] it was 109%; in [4], 109%; in experiment [5], 101%; in experiment [6] it was 104%. For the same molecule, the residual activity stood at 116% in [7]; 117% in experiment [8]; 101% in experiment [9]; 97% in experiment [10]; 91% in [11]; 93% in experiment [12].
Regarding `Cn1cnc2cc3c(Nc4cccc(Br)c4)ncnc3cc21`, the residual activity was determined as 101% in [1]; 98% in experiment [2]; 109% in experiment [3]; 85% in experiment [4]; 100% in experiment [5]; 95% in experiment [6]. The residual activity turned out to be 103% in experiment [7]; 99% in experiment [8]; 97% in experiment [9]; 100% in experiment [10]; 86% in [11]; 95% in experiment [12].
Consider `c1ccc(-c2n[nH]cc2-c2ccnc3ccccc23)nc1`, for which the residual activity was 101% in [5]; 94% in experiment [6]; 94% in [9]; 92% in experiment [10]; 74% in [11]; 89% in experiment [12].
Consider `c1ccc(-c2n[nH]c3c2oc2ccccc23)cc1`, for which the residual activity is 96% in experiment [5], 98% in [6], 97% in [11] and 88% in [12].
For the molecule `COc1cc2ncc(-c3ccccc3)nc2cc1OC`, the residual activity was found to be 131% in experiment [3], 124% in [4], 97% in [5] and 96% in [6].
As for `N#Cc1cnc2cnc(NCc3cccnc3)cc2c1Nc1ccc(F)c(Cl)c1`, the residual activity in [1] came out at 98%; in experiment [2], 55%; in experiment [3], 18%; in [4] it was 18%; in experiment [9] it was 61%; in [10] it was 24%. The residual activity turned out to be 81% in experiment [11] and 42% in [12].
With `N#CCCc1ccc2c(c1)-c1[nH]c3ccc([N+](=O)[O-])cc3c1CC(=O)N2`, the residual activity is 68% in experiment [9] and 57% in [10].
